Activity calls are given as the source filed them. Unless noted, no rule for the calls is given here.
What was measured:
[1] = compound effects on lung adenocarcinoma cell viability – A549, calcein-AM fluorescence, 48 h, basal, profiling panel (AID 1162); conditions: higher = more signal; also: test concentration not given here
[2] = compound effects on differentiated 3T3-L1 adipocyte viability – cell-based, 3T3-L1 adipocytes, calcein-AM fluorescence, 48 h, basal, profiling panel (AID 1163); conditions: 3T3-L1 adipocytes viability, higher = more signal; also: test concentration not given here
[3] = compound effects on hepatocellular carcinoma cell viability – HepG2, calcein-AM fluorescence, 48 h, basal, profiling panel (AID 1164); conditions: higher = more signal; also: test concentration not given here
[4] = compound effects on multiple myeloma cell viability – MM1S, calcein-AM fluorescence, 48 h, basal, profiling panel (AID 1165); conditions: higher = more signal; also: test concentration not given here
[5] = calcein-AM signal in unstimulated myeloma cells – cell-based, calcein-AM fluorescence, 48 h, PK04 Diversity Set, profiling panel (AID 1166); conditions: RPMI8226 myeloma viability, higher = more signal;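 also: cells grown under basal conditions without added stimulus; test concentration not given here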
[6] = JC-1 mitochondrial signal, unstimulated HepG2 cells – cell-based, JC-1 fluorescence, 24 h, 100 nL compound, profiling panel (AID 1167); conditions: HepG2 mitochondrial potential, higher = more signal; also: test concentration not given here
[7] = JC-1 mitochondrial signal, unstimulated adipocytes – cell-based, JC-1 fluorescence, 3T3-L1 adipocytes, 24 h, 100 nL compound, profiling panel (AID 1168); conditions: JC-1 mitochondrial fluorescence, higher = more signal, called active from +8 up or from −8 down; also: test concentration not given here
[8] = JC-1 mitochondrial signal, unstimulated myeloma cells – cell-based, JC-1 fluorescence, RPMI8226, 24 h, 100 nL compound, profiling panel (AID 1169); conditions: JC-1 mitochondrial potential fluorescence, higher = more signal; also: test concentration not given here
[9] = JC-1 mitochondrial signal, unstimulated MM1S myeloma – cell-based, JC-1 fluorescence, 24 h, 100 nL compound, profiling panel (AID 1170); conditions: MM1S mitochondrial potential, higher = more signal; also: test concentration not given here
[10] = resazurin metabolic signal in A549 cells – cell-based, resazurin fluorescence, 24 h, PK04 Diversity Set, profiling panel (AID 1171); conditions: A549 viability, higher = more signal, called active from +8 up or from −8 down; also: test concentration not given here
[11] = resazurin metabolic signal in HepG2 cells – cell-based, resazurin fluorescence, 24 h, PK04 Diversity Set, profiling panel (AID 1172); conditions: HepG2 viability, higher = more signal; also: test concentration not given here
[12] = budding yeast growth changes without added modifier – OD600, strain BY4716, 24 h, basal condition, primary screen (AID 1173); conditions: S. cerevisiae BY4716 growth, OD600, 24 h; higher = more signal, called active from +8 up or from −8 down
[13] = viability profiling in MM1S myeloma cells – cell-based, resazurin fluorescence, basal, 24 h, PK04 Diversity Set, profiling panel (AID 1174); conditions: higher = more signal, called active from +8 up or from −8 down; also: test concentration not given here
[14] = target: Dihydroorotate dehydrogenase (quinone), mitochondrial (Plasmodium falciparum (isolate 3D7)) (UniProt Q08210); test: inhibition of P. falciparum DHODH – biochemical, C-terminal His tag, absorbance 600 nm, primary screen (AID 1175); conditions: PfDHODH enzyme, DCIP absorbance 600 nm; higher = more signal, called active from +8 up or from −8 down;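 also: recombinant parasite enzyme with a five histidine tag at its C terminus; test concentration not given here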
Chain of Dihydroorotate dehydrogenase (quinone), mitochondrial (Plasmodium falciparum (isolate 3D7)) (Q08210 whole entry, looked up): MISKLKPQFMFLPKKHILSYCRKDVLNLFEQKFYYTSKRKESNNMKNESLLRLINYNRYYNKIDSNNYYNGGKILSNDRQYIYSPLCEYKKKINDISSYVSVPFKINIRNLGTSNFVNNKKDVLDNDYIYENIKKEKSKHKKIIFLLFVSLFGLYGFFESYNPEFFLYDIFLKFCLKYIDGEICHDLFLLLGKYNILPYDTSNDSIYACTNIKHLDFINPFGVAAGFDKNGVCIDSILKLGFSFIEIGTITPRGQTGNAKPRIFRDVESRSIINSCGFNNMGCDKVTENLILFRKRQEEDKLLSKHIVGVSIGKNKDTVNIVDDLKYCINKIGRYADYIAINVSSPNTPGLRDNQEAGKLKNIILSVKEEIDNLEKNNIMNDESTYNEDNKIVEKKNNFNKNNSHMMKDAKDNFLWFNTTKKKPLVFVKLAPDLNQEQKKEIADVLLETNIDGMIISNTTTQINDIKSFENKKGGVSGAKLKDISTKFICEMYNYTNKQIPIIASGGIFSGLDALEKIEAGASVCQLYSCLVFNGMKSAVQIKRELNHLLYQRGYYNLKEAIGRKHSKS

[15] = inhibition of PAO1 biofilm formation – strain PAO1, LB-PBS medium, absorbance 600 nm, primary screen (AID 1176); also: test concentration not given here; conditions: P. aeruginosa PAO1 growth/biofilm, A600, 12 h; higher = more signal
[16] = growth modulation of vineyard yeast isolate – strain RM11-1a, OD600, basal, 24 h, primary screen (AID 1177);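 also: cultures grown under basal conditions with no added stressor; test concentration not given here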; conditions: S. cerevisiae RM11-1a growth, OD600, 24 h; higher = more signal, called active from +8 up or from −8 down
[17] = growth of efflux-deficient E. coli DRC39 – strain DRC39, OD650, 24 h, E. coli filamentation inducers, primary screen (AID 1178);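 also: growth measured as culture turbidity by optical density at 650 nm; test concentration not given here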; conditions: E. coli DRC39 acrAB, higher = more signal, called active from +8 up or from −8 down
[18] = growth of efflux-deficient E. coli DRC39 – strain DRC39, OD650, 48 h, E. coli filamentation inducers, primary screen (AID 1179);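 also: screen aims at cell division blockers that make cells filament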; conditions: E. coli DRC39 delta-acrAB growth, higher = more signal, called active from +8 up or from −8 down
[19] = viability profiling in RPMI8226 myeloma cells – cell-based, resazurin fluorescence, basal, 24 h, PK04 Diversity Set, profiling panel (AID 1180); conditions: higher = more signal;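 also: RPMI8826 multiple myeloma cell line at 5000 cells per well; test concentration not given here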
[20] = target: E3 ubiquitin-protein ligase XIAP (Homo sapiens) (UniProt P98170); test: small molecules binding XIAP protein – biophysical, small-molecule microarray, fluorescence 635 nm, primary screen (AID 1181); conditions: higher = more signal;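 also: score merges 667 nm emission and signal to noise over triplicate slides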
Chain of E3 ubiquitin-protein ligase XIAP (Homo sapiens) (P98170 whole entry, looked up): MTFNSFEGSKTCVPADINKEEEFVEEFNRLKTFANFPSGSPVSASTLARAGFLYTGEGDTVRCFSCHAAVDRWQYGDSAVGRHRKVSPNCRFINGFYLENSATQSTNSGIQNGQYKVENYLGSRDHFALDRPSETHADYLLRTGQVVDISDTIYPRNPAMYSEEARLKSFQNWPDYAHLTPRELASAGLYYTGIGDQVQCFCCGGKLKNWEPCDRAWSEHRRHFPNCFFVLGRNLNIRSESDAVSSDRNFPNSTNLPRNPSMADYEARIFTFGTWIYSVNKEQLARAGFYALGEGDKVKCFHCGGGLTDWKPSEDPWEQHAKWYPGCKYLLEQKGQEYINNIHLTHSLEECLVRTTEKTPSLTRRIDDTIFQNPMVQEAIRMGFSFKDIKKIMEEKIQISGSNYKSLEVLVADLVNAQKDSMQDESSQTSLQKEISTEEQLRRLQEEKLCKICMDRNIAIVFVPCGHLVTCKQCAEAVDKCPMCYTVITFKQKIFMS

CC(C)c1ccc(NN2C(C(O)c3ccccc3)C=CC3C(=O)N(c4ccccc4)C(=O)C32)cc1 (stereo not given)
z-score [1]: 1.53
z-score [2]: -1.6
z-score [3]: 1.22
z-score [4]: -0.168
z-score [5]: 0.159
z-score [6]: -1.13
z-score [7]: 0.821 (inactive)
z-score [8]: -0.197
z-score [9]: -0.906
z-score [10]: 0.235 (inactive)
z-score [11]: 0.685
z-score [12]: -1.79 (inactive)
z-score [13]: -2.57 (inactive)
composite z-score [14]: 1.25 (inactive)
z-score [15]: 1.16 (inactive)
z-score [16]: 1.58 (inactive)
z-score [17]: 0.493 (inactive)
z-score [18]: 0.289 (inactive)
z-score [19]: 0.039
composite z-score [20]: -0.0669

O=C1O[C@@H](c2ccccc2)[C@@H](c2ccccc2)N2[C@@H](c3ccccc3OCCO)[C@]3(C(=O)Nc4ccc(C#CC5(O)CCCCCC5)cc43)[C@@H](C(=O)N3CCCCCCC3)[C@H]12
z-score [1]: -1.66
z-score [2]: 1.48
z-score [3]: -0.0161
z-score [4]: -0.651
z-score [5]: -2.59
z-score [6]: -1.4
z-score [7]: 0.644 (inactive)
z-score [8]: -0.96
z-score [9]: -1.33
z-score [10]: -0.64 (inactive)
z-score [11]: -0.225
z-score [12]: 0.866 (inactive)
z-score [13]: -0.169 (inactive)
composite z-score [14]: -1.03 (inactive)
z-score [15]: 1.33 (inactive)
z-score [16]: 0.312 (inactive)
z-score [17]: -0.36 (inactive)
z-score [18]: -1.17 (inactive)
z-score [19]: -0.186
composite z-score [20]: 1.97

C=CCNC(=O)[C@H]1[C@@H]2C(=O)O[C@@H](c3ccccc3)[C@@H](c3ccccc3)N2[C@@H](c2ccc(O)cc2)[C@]12C(=O)N(C(=O)OCCOC)c1ccc(C#Cc3ccc(OC)cc3)cc12
z-score [1]: -0.98
z-score [2]: -1.44
z-score [3]: 0.147
z-score [4]: -1.26
z-score [5]: -1.2
z-score [6]: -1.62
z-score [7]: 0.202 (inactive)
z-score [8]: -0.625
z-score [9]: -0.804
z-score [10]: -0.0733 (inactive)
z-score [11]: 0.267
z-score [12]: 0.469 (inactive)
z-score [13]: -0.466 (inactive)
composite z-score [14]: -0.208 (inactive)
z-score [15]: 0.485 (inactive)
z-score [16]: 0.539 (inactive)
z-score [17]: -1.2 (inactive)
z-score [18]: -0.844 (inactive)
z-score [19]: -0.772
composite z-score [20]: -0.0427

C=C(C(=O)CC[C@@H](OC(=O)c1ccccc1-c1ccccc1C(=O)O)c1ccc(CO)o1)C(C)C
z-score [1]: -0.656
z-score [2]: 0.231
z-score [3]: 0.473
z-score [4]: -1.33
z-score [5]: -0.951
z-score [6]: -1.54
z-score [7]: -0.747 (inactive)
z-score [8]: -0.479
z-score [9]: -0.0298
z-score [10]: -0.359 (inactive)
z-score [11]: -0.31
z-score [12]: -0.317 (inactive)
z-score [13]: 0.114 (inactive)
composite z-score [14]: -2.18 (inactive)
z-score [15]: 1.63 (inactive)
z-score [16]: 0.0083 (inactive)
z-score [17]: 0.159 (inactive)
z-score [18]: -0.171 (inactive)
z-score [19]: 0.16
composite z-score [20]: -0.282

C=C(C(=O)CC[C@@H](OC(=O)c1ccccc1-c1ccccc1C(=O)O)c1ccc(OCCO)cc1)C(C)C
z-score [1]: -0.514
z-score [2]: 0.517
z-score [3]: 0.654
z-score [4]: -3.22
z-score [5]: -2.98
z-score [6]: -0.556
z-score [7]: -1.2 (inactive)
z-score [8]: -0.787
z-score [9]: -0.547
z-score [10]: -0.0237 (inactive)
z-score [11]: -0.304
z-score [12]: -1.3 (inactive)
z-score [13]: 0.089 (inactive)
composite z-score [14]: -1.29 (inactive)
z-score [15]: 0.85 (inactive)
z-score [16]: -0.718 (inactive)
z-score [17]: -0.166 (inactive)
z-score [18]: -0.135 (inactive)
z-score [19]: 0.488
composite z-score [20]: -0.101

Cc1ccc(S[C@]2(C(=O)NCc3ccccc3)CC(=O)N(Cc3ccccc3Cl)[C@@H]2c2ccc(CO)cc2)cc1
z-score [1]: -0.643
z-score [2]: 0.9
z-score [3]: 0.191
z-score [4]: 0.0218
z-score [5]: -1.25
z-score [6]: 0.0273
z-score [7]: -0.537 (inactive)
z-score [8]: -0.517
z-score [9]: 0.666
z-score [10]: 0.0338 (inactive)
z-score [11]: -1.46
z-score [12]: -0.288 (inactive)
z-score [13]: 0.464 (inactive)
composite z-score [14]: 0.429 (inactive)
z-score [15]: 0.338 (inactive)
z-score [16]: 0.884 (inactive)
z-score [17]: -0.545 (inactive)
z-score [18]: -0.756 (inactive)
z-score [19]: 0.335
composite z-score [20]: 0.0623

COC(=O)[C@@]1(Cc2ccc(F)cc2)[C@H]2c3cc(C(=O)N(C)C)n(Cc4ccsc4Br)c3C[C@H]2CN1C(=O)c1ccccc1
z-score [1]: -0.981
z-score [2]: -0.291
z-score [3]: 0.191
z-score [4]: -0.766
z-score [5]: -0.985
z-score [6]: 2.64
z-score [7]: 0.18 (inactive)
z-score [8]: 0.415
z-score [9]: -1.17
z-score [10]: -0.836 (inactive)
z-score [11]: -1.05
z-score [12]: 1.08 (inactive)
z-score [13]: -1.36 (inactive)
composite z-score [14]: -0.713 (inactive)
z-score [15]: 1 (inactive)
z-score [16]: 0.47 (inactive)
z-score [17]: -1.52 (inactive)
z-score [18]: -0.85 (inactive)
z-score [19]: -2.7
composite z-score [20]: 0.447

Cc1c(NC(=O)/C(C#N)=C/C=C/c2ccc([N+](=O)[O-])cc2)c(=O)n(-c2ccccc2)n1C
z-score [1]: 0.251
z-score [2]: -0.141
z-score [3]: -0.182
z-score [4]: -1.02
z-score [5]: -0.787
z-score [6]: -1.19
z-score [7]: 0.0244 (inactive)
z-score [8]: -0.278
z-score [9]: 0.096
z-score [10]: 0.0981 (inactive)
z-score [11]: -0.559
z-score [12]: -0.546 (inactive)
z-score [13]: 0.11 (inactive)
composite z-score [14]: 0.142 (inactive)
z-score [15]: -0.736 (inactive)
z-score [16]: -0.254 (inactive)
z-score [17]: -0.465 (inactive)
z-score [18]: -0.412 (inactive)
z-score [19]: 0.664
composite z-score [20]: -0.0581

— PubChem BioAssay
